From PubChem BioAssay (NCATS)
Where “and” joins values, the source holds several entries; their conditions need not be identical. Equal values may be shown once. Results filed as inconclusive are left out. Calls of active or inactive are those of the source. The call rests on the fitted dose curve; in most records, active means well fitted curve in the direction sought with a large enough effect; inconclusive means small, poorly fitted or top-dose-only effect, or another doubt; inactive means no such curve, though single readings can be large; an effect the other way counts as inactive or inconclusive.

Experiments:
[1] = target: Cellular tumor antigen p53 (Homo sapiens) (UniProt P04637); assay: Primary qHTS for small molecule compounds that upregulate eGFP-tagged delta133p53alpha (in N-terminal) cells. (AID 2060322); conditions: NCI-H358 eGFP-delta133p53alpha fluorescence, 24 h; activation: hits give high values; further: nearly all actives have a fitted effect of over 75% in size; further: potency means the concentration at half of the fitted maximal effect;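 on activation: cells pre-induced with doxycycline then dosed without doxycycline; series mostly up to about 56 µM; 0% = DMSO vehicle and 100% = reference activator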
Outline: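 NCI-H358 cells pre-induced 24 h with 10 ng/ml doxycycline for eGFP-delta133p53alpha, plated dox-free and exposed 24 h at 37C to titrated compounds. Fixed, Hoechst-stained; gated GFP peak intensity by laser scanning cytometry, normalized to DMSO (0%) and 57.5 uM 5-azacytidine (100%).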

[2] = target: Aldehyde dehydrogenase, mitochondrial (Homo sapiens) (UniProt P05091); assay: qHTS for Inhibitors of the Aldehyde Dehydrogenase Family (ALDH2) Primary screen (AID 2061308);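 further: plate controls were vehicle for no effect and reference inhibitor for full effect; nearly all actives have a fitted effect of over 55% in size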
[3] = target: Retinaldehyde dehydrogenase 3 (Homo sapiens) (UniProt P47895); assay: qHTS for Inhibitors of the Aldehyde Dehydrogenase Family (ALDH1A3) Validation screen (AID 2061312); further: on the % scale 0 is the no-effect control and ±100 the full control effect; nearly all actives have a fitted effect of over 45% in size
[4] = target: Retinaldehyde dehydrogenase 3 (Homo sapiens) (UniProt P47895); assay: qHTS for Inhibitors of the Aldehyde Dehydrogenase Family (ALDH1A3) Primary screen (AID 2061315);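 further: plate controls were DMSO vehicle for no effect and reference inhibitor for full effect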
[5] = BET inhibitor-based combinations targeting novel dependencies in MECOM-rearranged (r) AML: MV-4-11 cell line (AID 2202233); further: nearly all actives have a fitted effect of over 45% in size; further: potency means the concentration at half of the fitted maximal effect
Outline: (§1)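 Activity is given as area under the curve and as Z-AUC, mean-centred within each cell line. It comes from 11-point dose curves normalized to DMSO and empty wells. CellTiter-Glo luminescence was read after 48 hr drug exposure of 500 cells/well.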

[6] = BET inhibitor-based combinations targeting novel dependencies in MECOM-rearranged (r) AML: HNT-34 cell line (AID 2202234); further: nearly all actives have a fitted effect of over 35% in size; further: potency means the concentration at half of the fitted maximal effect
Outline: as §1

[7] = BET inhibitor-based combinations targeting novel dependencies in MECOM-rearranged (r) AML: UCSD-AML1 cell line (AID 2202235); further: nearly all actives have a fitted effect of over 40% in size; further: potency means the concentration at half of the fitted maximal effect
Outline: as §1

[8] = BET inhibitor-based combinations targeting novel dependencies in MECOM-rearranged (r) AML: SET-2 cell line (AID 2202231); conditions: SET-2 AML cells viability, CellTiter-Glo luminescence, 48 h; viability: hits give low values, concentration not given here; further: nearly all actives have a fitted effect of over 35% in size; further: potency means the concentration at half of the fitted maximal effect;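 on viability: plate controls were DMSO treated cells for no effect and wells without cells for full effect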
Outline: (§2)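 Cells were plated at 500 per well and exposed to an 11-point dose series of each drug for 48 hr. Viability was measured by CellTiter-Glo luminescence, normalized to DMSO and empty-well controls, and summarized as AUC and per-cell-line Z-AUC.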

[9] = BET inhibitor-based combinations targeting novel dependencies in MECOM-rearranged (r) AML: AML-191 cell line (AID 2202236; further: nearly all actives have a fitted effect of over 35% in size; further: potency means the concentration at half of the fitted maximal effect)
Outline: as §2

[10] = BET inhibitor-based combinations targeting novel dependencies in MECOM-rearranged (r) AML: AML-194 cell line (AID 2202237; further: nearly all actives have a fitted effect of over 40% in size; further: potency means the concentration at half of the fitted maximal effect)
Outline: as §2

Cellular tumor antigen p53 (Homo sapiens), sequence (P04637 whole entry, looked up): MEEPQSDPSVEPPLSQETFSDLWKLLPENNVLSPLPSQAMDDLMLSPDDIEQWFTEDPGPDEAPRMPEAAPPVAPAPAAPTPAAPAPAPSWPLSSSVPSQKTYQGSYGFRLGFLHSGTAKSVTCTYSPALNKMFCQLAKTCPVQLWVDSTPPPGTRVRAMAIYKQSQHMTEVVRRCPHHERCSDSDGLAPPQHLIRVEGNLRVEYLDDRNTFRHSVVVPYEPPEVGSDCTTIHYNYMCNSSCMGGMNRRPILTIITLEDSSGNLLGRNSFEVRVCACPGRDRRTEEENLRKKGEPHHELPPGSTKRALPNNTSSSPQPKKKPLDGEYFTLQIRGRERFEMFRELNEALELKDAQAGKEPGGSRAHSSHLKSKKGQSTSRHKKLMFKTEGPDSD

CC1(C)C(=O)N(c2ccc(C#N)c(C(F)(F)F)c2)C(=S)N1c1ccc(C(N)=O)c(F)c1
inactive: activation [1] 1.43% | Potency [2] | Potency [3] | Potency [4]

C[C@H]1CN(Cc2ccc(CC(=O)N3CCC(Nc4cccc(F)c4)CC3)cc2)CCN1
inactive: activation [1] -12.4% | Potency [2] | Potency [3] | Potency [4]

N#Cc1cn([C@@H]2O[C@H](CO)[C@H](O)[C@@H]2O)c2ncnc(N)c12
inactive: Potency [2] | Potency [3] | Potency [4]
active: Potency [1] 75.7 nM

COc1cc(CCNCc2ccccc2O)c(OC)cc1C#N
inactive: activation [1] -6.21% | Potency [2] | Potency [3] | Potency [4]

CN(C)CCc1c[nH]c2ccc(CN3CCN(C)S3(=O)=O)cc12
inactive: activation [1] -4.3% | Potency [2] | Potency [3] | Potency [4]

Cc1ccc(-n2nccn2)c(C(=O)N2CCN(c3nc4cc(Cl)ccc4o3)CCC2C)c1 (centres undefined)
inactive: activation [1] -12.4% | Potency [2] | Potency [3] | Potency [4]

C[C@H]1CN(CC[C@H](O)C2CCCCC2)CC[C@@]1(C)c1cccc(O)c1
inactive: activation [1] -6.21% | Potency [2] | Potency [3] | Potency [4]

O=C(N1CCOCC1)N1CCN(c2ccc(Cl)cc2)CC1
inactive: activation [1] 10% | Potency [2] | Potency [3] | Potency [4]

CN(C(=O)C(c1ccccc1)c1ccccc1)[C@H](CN1CC[C@H](O)C1)c1ccccc1
inactive: activation [1] 14.8% | Potency [2] | Potency [3] | Potency [4]

OC1(c2ccc(Cl)cc2)c2ccccc2C2=NCCN21 (centres undefined)
inactive: activation [1] 6.21% | Potency [2] | Potency [3] | Potency [4]

C[C@@]1(CO)[C@H](O)CC[C@@]2(C)[C@H]1CC[C@H]1C[C@@H]3C[C@@]12CC[C@]3(O)CO
inactive: activation [1] -3.82% | Potency [2] | Potency [4]

Cc1ccccc1C1=CCN(C)CC1
inactive: activation [1] 1.67% | Potency [2] | Potency [4]

O=C(N1CCCCC1Cc1ccccc1)n1cc(-c2ccc(-c3ccccc3)cc2)nn1 (centres undefined)
inactive: activation [1] 1.43% | Potency [2] | Potency [3] | Potency [4]

Cc1ccc(Cn2nc(C(=O)N[C@@H]3C(C)(C)[C@@H]4CC[C@@]3(C)C4)cc2-c2ccc(Cl)c(C)c2)cc1
inactive: activation [1] -9.82% | Potency [2] | Potency [4]

CC(C)N(CCNC(=O)CN1CCCC1=O)C(C)C
inactive: activation [1] -9.94% and -3.34% | Potency [2] | Potency [3] | Potency [4]

C1=C2CCCN[C@H]2[C@@H]2C[C@H]1[C@H]1CCCCN1C2
inactive: activation [1] -9.55% | Potency [2] | Potency [3] | Potency [4]

O=C1C=CC[C@@H]2[C@H]3CCCN4CCC[C@@H](CN12)[C@@H]34
inactive: activation [1] -8.56% and -6.68% | Potency [2] | Potency [3] | Potency [4] | Potency [5] | Potency [6] | Potency [7]

O=c1[nH]c2ccc(Cl)cc2c(N[C@@H]2CN3CCC2CC3)c1-c1nc2ccccc2[nH]1
inactive: Potency [2] | Potency [3] | Potency [4]
active: Potency [1] 17.2 µM and 2.69 µM | Potency [8] 0.332 µM | Potency [6] 590 nM | Potency [7] 0.417 µM

C[C@@H]1CN(Cc2ccc(F)cc2)CCN1C(=O)COc1ccc(Cl)cc1NC(N)=O
inactive: activation [1] 1.91% | Potency [2] | Potency [3] | Potency [4]
active: Potency [5] 14.8 µM | Potency [9] 7.42 µM | Potency [10] 18.6 µM

O=C1CN=C(c2cccc(Br)c2)c2oc3ccccc3c2N1
inactive: activation [1] -24.3% | Potency [2] | Potency [3] | Potency [4]

CC(=O)N1N=C(c2ccc(N)cc2)c2cc3c(cc2C[C@H]1C)OCO3
inactive: activation [1] -0.955% | Potency [2] | Potency [3] | Potency [4] | viability [8] 93.4% | Potency [5] | Potency [6] | Potency [9] | Potency [10]

CCNC(=O)CC1N=C(c2ccc(Cl)cc2)c2cc(OC)ccc2-n2c(C)nnc21 (centres undefined)
active: Potency [7] 9.34 µM
inactive: activation [1] -24.1% and -15% and -22.4% | Potency [2] | Potency [3] | Potency [4] | Potency [10]

NCCCCCNC1(c2ccccc2)CCCCC1
inactive: activation [1] -6.68% | Potency [2] | Potency [3] | Potency [4]

CN(C)c1cc2c(cc1Sc1nc3c(N)nccc3n1CCNCC(C)(C)C)OCO2
inactive: activation [1] 5.25% | Potency [2] | Potency [3] | Potency [4]
active: Potency [8] 1.32 µM | Potency [5] 0.662 µM | Potency [7] 1.32 µM

CN[C@H]1[C@H](O)[C@H](O[C@@H]2[C@@H](O)[C@H](O[C@H]3O[C@H]([C@H](C)O)[C@@H](O)[C@H](O)[C@H]3N)[C@@H](N)C[C@H]2N)OC[C@@]1(C)O
inactive: activation [1] -4.3% | Potency [2] | Potency [3] | Potency [4]

CCOc1ccccc1-n1c(C(C)N2CCN(C(=O)COc3ccc(Cl)cc3)CC2)nc2ccccc2c1=O (centres undefined)
inactive: activation [1] 0.955% | Potency [2] | Potency [3] | Potency [4]
active: Potency [8] 1.32 µM | Potency [5] 3.32 µM | Potency [9] 2.63 µM | Potency [10] 4.68 µM
